The nature of assay [1]: Cell Viability - Jurkat (AID 426;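 active means dose-dependent loss of cell ATP signal giving a full or clear fitted curve, ranked by lower potency value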;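 further: potency means the concentration at half of the fitted maximal effect; cells exposed to compound for 40 hours at 37 °C before ATP read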). To be noted: qHTS. The method in brief: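 Seed 5000 Jurkat E6-1 cells/well; add compound; incubate 40 hr at 37 °C; add CellTiter-Glo; wait 20 min at room temperature; read luminescence. Fit concentration-response with Hill equation for AC50.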
On the technique in general: In qHTS, concentration-response curves come from the screen itself.

The nature of assay [2]: Cell Viability - Hek293 (AID 427;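 active means compounds whose dose-response curve shows a full or clear partial loss of cell viability, called from curve shape rather than a numeric limit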;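 further: potency means the concentration at half of the fitted maximal effect; cells exposed to compound for 40 hours at 37 °C before reading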). Particulars: qHTS. The method in brief:
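qHTS, human embryonic kidney (adenovirus-transformed) cells; 40 hr cpd, 37 °C; CellTiter-Glo ATP luminescence. Norm: DMSO = 0, 100 uM tamoxifen = 100% inhibition. Hill-fit AC50.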

Assay [3] is described as follows: Cell Viability - N2a (AID 540).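 Further: cells exposed to compound for 40 h at 37 °C; plate controls were DMSO alone for no effect and tamoxifen control for full effect; nearly all actives have a fitted effect of over 45% in size.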 Particulars: N2a mouse neuroblastoma cell viability; at 92.2 µM (top of the series). The method in brief: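 First, 1500 N2a cells per well incubate 5 hr at 37 °C; next, compounds are added and incubated 40 hr at 37 °C; finally CellTiter-Glo is added and luminescence read after 20 min, with AC50 derived by Hill modeling.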
The nature of assay [4]: Cell Viability - H-4-II-E (AID 543).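 Further: cells exposed to compound for 40 hours; nearly all actives have a fitted effect of over 35% in size.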 Further: potency means the concentration at half of the fitted maximal effect. To be noted: H-4-II-E rat hepatoma viability; series mostly up to 92.2 µM. A digest of the protocol: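 Here, cytotoxicity is measured in the rat hepatoma line H-4-II-E as loss of intracellular ATP after 40 hr compound treatment, detected by luciferase luminescence.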
Assay [5] can be described thus: Cellular Toxicity (caspase-3) HepG2 (AID 654).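 Further: cells exposed to compound for 16 hours before reading; 0% = DMSO alone and 100% = caspase signal from 100 µM tamoxifen.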 Particulars: HepG2 caspase-3 activation, luminescence, 0% = DMSO only, 100% = tamoxifen; series mostly up to 92.2 µM. The method in brief:
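qHTS, HepG2, 1500 cells/well, complete medium; cpd 16 h 37 °C; Caspase-Glo 3/7, 20 min RT; lum. Norm: DMSO vs 100 uM tamoxifen; AC50 Hill fit.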

Assay [6] is described as follows: Cellular Toxicity (caspase-3) NIH 3T3 (AID 666).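 Further: caspase signal read after 16 h compound exposure; 0% = DMSO basal and 100% = 100 µM tamoxifen stimulation.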 To be noted: NIH 3T3 caspase-3 activation, apoptosis/toxicity, 0% DMSO, 100% is 100 µM tamoxifen; series mostly up to 92.2 µM. The method in brief:
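Concentration-response qHTS in NIH 3T3 mouse fibroblasts scores caspase-3/7 activation as rising luminescence after 16 hr compound exposure. Signals are scaled between DMSO-only and 100 uM tamoxifen.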

The nature of assay [7]: MultiTox-Fluor Cytotoxicity Assay - LYMP1-002 - Live Cells (AID 955).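 Further: cells exposed to compound for 16 hours; on the % scale 0 is the no-effect control and ±100 the full control effect.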 To be noted: LYMP1-002 lymphoblastoid live-cell protease fluorescence viability; series mostly up to 46.1 µM. A digest of the protocol: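 Cytotoxicity in the human lymphoblastoid line LYMP1-002 is measured as loss of live-cell protease activity after 16 h treatment in complete culture medium. AC50 is derived from Hill-equation fits of qHTS concentration-response data.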

Assay [8] in a line: MultiTox-Fluor Cytotoxicity Assay - LYMP1-003 - Live Cells (AID 962).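 Further: cells exposed to compound for 16 hours at 37 °C; 0% = DMSO only and full loss = 92 µM tetraoctylammonium bromide; cytotoxic hits lower the live-cell protease signal.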 To be noted: LYMP1-003 lymphoblastoid cells, MultiTox-Fluor live-cell protease fluorescence; series mostly up to 92.2 µM. The method in brief: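 Cells plated at 2500 per well and incubated 5 hr; compounds added and incubated 16 hr at 37 C; MultiTox-Fluor reagent added for 60 min at room temperature; fluorescence of liberated AFC measured at 405/510 nm.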

Assay [9] can be described thus: Cell Viability - LYMP1-003 - Assay at 40 hr (AID 964). Further: on the % scale 0 is the no-effect control and ±100 the full control effect; nearly all actives have a fitted effect of over 60% in size. To be noted: LYMP1-003 lymphoblastoid viability; series mostly up to 92.2 µM. The method in brief:
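This qHTS cytotoxicity screen treats human lymphoblastoid cells (LYMP1-003) with compounds for 40 hr and quantifies cellular ATP via luciferase luminescence.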

Assay [10] is described as follows: Cell Viability - LYMP2-003 (AID 965).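 Further: cells exposed to compounds for 24 h before reading; nearly all actives have a fitted effect of over 50% in size.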 Further: potency means the concentration at half of the fitted maximal effect.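 On activity change, negative = cytotoxicity: 0% = DMSO only and full effect = 92 µM tetraoctylammonium bromide.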 To be noted: LYMP2-003 lymphoblastoid cell viability; series mostly up to 92.2 µM. The method in brief:
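CellTiter-Glo luminescence (cellular ATP) after 24 h compound exposure at 37 C in complete medium; 2500 cells/well, 5 h settling beforehand. Concentration-response fitted to standard Hill equation for AC50. Tetraoctylammonium bromide served as positive control.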

Assay [11] can be described thus: Cell Viability - LYMP2-006 (AID 978).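 Further: cells exposed to compound for 24 hours; on the % scale 0 is the no-effect control and ±100 the full control effect; nearly all actives have a fitted effect of over 60% in size.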 To be noted: LYMP2-006 lymphoblastoid cell viability, qHTS; series mostly up to 92.2 µM. The method in brief:
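qHTS, 1536-well; 2500 cells/well, 5 hr 37 C; cpd 24 hr 37 C; CellTiter-Glo 30 min RT; luminescence. Tetraoctylammonium bromide pos. ctrl. AC50 via Hill eqn.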

Assay [12] can be described thus: Cell Viability - LYMP2-008 (AID 980). Further: nearly all actives have a fitted effect of over 60% in size. Further: potency means the concentration at half of the fitted maximal effect. On activity change, negative = cytotoxicity: on the % scale 0 is the no-effect control and ±100 the full control effect. Particulars: LYMP2-008 lymphoblastoid cell viability, qHTS; series mostly up to 92.2 µM. The method in brief: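 Acute cytotoxicity is scored as concentration-dependent loss of cellular ATP in a human lymphoblastoid line after 24 hr treatment at 37 C. ATP is quantified by luciferase luminescence.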
Assay [13] in a line: Cell Viability - LYMP2-026 (AID 989). Further: on the % scale 0 is the no-effect control and ±100 the full control effect; nearly all actives have a fitted effect of over 50% in size. Particulars: LYMP2-026 lymphoblastoid cell viability, qHTS; series mostly up to 92.2 µM. The method in brief: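 Concentration-dependent loss of intracellular ATP in human lymphoblastoid cells after 24 hr at 37 C, quantified by luciferase luminescence. AC50 derived from standard Hill equation.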
Assay [14] is described as follows: Cell Viability - LYMP1-002 - Assay at 24 hr (AID 993). Further: on the % scale 0 is the no-effect control and ±100 the full control effect. To be noted: LYMP1-002 lymphoblastoid cells viability; series mostly up to 92.2 µM. The method in brief:
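qHTS, LYMP1-002 lymphoblastoid, 24 h cpd, 37 C, CellTiter-Glo ATP luminescence; AC50 via Hill eq.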

The nature of assay [15]: Cell Viability - LYMP1-002 - Assay at 40 hr (AID 994).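 Further: 0% = DMSO only and full inhibition = 92 µM tetraoctylammonium bromide; nearly all actives have a fitted effect of over 60% in size.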 Particulars: LYMP1-002 lymphoblastoid cell viability; series mostly up to 92.2 µM. A digest of the protocol: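 Viability in the human lymphoblastoid line was measured as intracellular ATP via CellTiter-Glo after 40 hr compound exposure. Tetraoctylammonium bromide served as positive control.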
The nature of assay [16]: qHTS assay for small molecule agonists of retinoid X receptor alpha signaling (AID 588544). Particulars: HEK293T RXRa-UAS-bla, beta-lactamase reporter, 18 h; 530 nm emission.
A short description of assay [17]: qHTS assay for small molecule disruptors of the mitochondrial membrane potential - 5 hr assay (AID 651755; calls by dose curve; further: on the % scale 0 is the no-effect control and ±100 the full control effect; nearly all actives have a fitted effect of over 40% in size). Particulars: JC-1-type ratio dye; series mostly up to 92.2 µM. A digest of the protocol: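 HepG2 cells, attached overnight at 37C, were exposed to compound or DMSO for 5 hr at 37C, 5% CO2. Mito-MPS dye was then added for 30 min, and fluorescence read at 490/535 nm (monomers) and 540/590 nm (aggregates).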

Assay [18] deals with Tumor necrosis factor (Homo sapiens) (UniProt P01375). As to the kind of experiment: qHTS assay to identify small molecules that stimulate Tumor Necrosis Factor-alpha (TNF-alpha) secretion (AID 651757; active means well fitted curve in the direction sought with a large enough effect in the signal ratio; the % refers to the signal ratio; further: 0% is about no effect). Particulars: Human cells, HTRF 665/615 ratio; series mostly up to 92.2 µM. A digest of the protocol: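 Secreted TNF-alpha from compound-treated THP-1 cells (17 hrs, 37 C) was quantified with a homogeneous time-resolved fluorescence antibody assay.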

Assay [19] concerns the target Peroxisome proliferator-activated receptor alpha (Homo sapiens) (UniProt Q07869). As to the kind of experiment: qHTS assay for small molecule agonists of the peroxisome proliferator-activated receptor alpha (PPARalpha) signaling pathway (AID 651778). Further: % of control where 0% means no effect. To be noted: PathHunter PPARalpha complementation, chemiluminescence, 6 h; stronger effect = higher value. The method in brief: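 Cells plated at 2,000/well and held overnight at 37 C, 5% CO2, then compound added by pin tool for 6 hr; after PathHunter detection reagent and 60 min at room temperature, chemiluminescence from enzyme complementation was read.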

The nature of assay [20]: qHTS assay for small molecule agonists of the antioxidant response element (ARE) signaling pathway measured by Nrf2-dependant transcriptional activity (AID 720636; active means well fitted curve in the direction sought with a large enough effect in the repeat runs; an effect the other way counts as inactive or inconclusive; further: % of control where 0% means no effect). Particulars: ARE-luc HepG2, Nrf2 luciferase reporter, 16 h; series mostly up to 92.4 µM. A digest of the protocol: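 ONE-Glo luminescence, read 30 min after reagent addition at room temperature, reflected ARE reporter activity in HepG2 cells that had been incubated with compound for 16 hr at 37 C in 1% dialyzed FBS.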

The record followed here is PubChem BioAssay (NCATS).

Several values for one entry are separate records, joined by “and”; a condition that tells them apart may be missing. Equal entries are not always repeated. Records with an inconclusive call do not appear. Activity calls are given as the source filed them. Unless noted, the call rests on the fitted dose curve; in most records, active means well fitted curve in the direction sought with a large enough effect; inconclusive means small, poorly fitted or top-dose-only effect, or another doubt; inactive means no such curve, though single readings can be large; an effect the other way counts as inactive or inconclusive.

Tumor necrosis factor (Homo sapiens), sequence (P01375 whole entry, looked up): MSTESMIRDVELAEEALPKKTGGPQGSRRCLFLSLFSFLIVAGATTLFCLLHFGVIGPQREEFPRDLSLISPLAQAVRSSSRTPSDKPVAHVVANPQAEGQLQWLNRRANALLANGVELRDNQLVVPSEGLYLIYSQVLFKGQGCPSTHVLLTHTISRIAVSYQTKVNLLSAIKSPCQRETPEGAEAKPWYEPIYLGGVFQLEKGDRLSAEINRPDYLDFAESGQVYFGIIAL
Peroxisome proliferator-activated receptor alpha (Homo sapiens), sequence (Q07869 whole entry, looked up): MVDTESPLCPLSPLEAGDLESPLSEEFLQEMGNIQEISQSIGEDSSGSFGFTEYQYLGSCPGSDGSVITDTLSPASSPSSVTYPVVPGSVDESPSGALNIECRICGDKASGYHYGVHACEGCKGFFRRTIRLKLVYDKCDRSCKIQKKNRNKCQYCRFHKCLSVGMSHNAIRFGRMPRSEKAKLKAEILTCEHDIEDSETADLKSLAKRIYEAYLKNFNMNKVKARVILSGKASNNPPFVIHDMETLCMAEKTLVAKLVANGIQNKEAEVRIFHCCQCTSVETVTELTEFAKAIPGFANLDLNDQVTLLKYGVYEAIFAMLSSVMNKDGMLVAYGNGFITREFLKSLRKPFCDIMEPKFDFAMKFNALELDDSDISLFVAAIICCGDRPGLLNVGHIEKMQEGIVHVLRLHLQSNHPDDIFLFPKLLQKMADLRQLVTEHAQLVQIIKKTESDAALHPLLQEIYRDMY

Consider `ClC(Cl)(Cl)c1ccccc1`, for which the Potency in [1] and in [2] was > 92 µM (inactive) in each case. In [3], the activity change, negative = cytotoxicity is 2.93% (inactive) and 2.42% (inactive). Besides, the Potency entry in assay [4], in assay [8], in assay [9], in assay [10], in assay [11] and in [12] was “inactive” in each case. The Potency result in [13], in [14], in assay [15] and in assay [17] was “inactive” throughout. Further, the molecule was classed as inactive in [5], in [6], in [7], in assay [18] and in assay [20]. Also, the max response was 2.72% and -9.44% in assay [16]; -2.9% (inactive) and -5.05% (inactive) in assay [19].
As to `CC(C)(OO)c1ccccc1`, the Potency in [1] was 28.3 µM (active); in assay [2], > 92 µM (inactive); in [4], 25.1 µM (active); in [10], 50.1 µM (active); in [12], 39.8 µM (active). Further, the activity change, negative = cytotoxicity in assay [3] was 3.56% (inactive). In addition, the result in [5], in assay [7], in assay [18] and in assay [20] was inactive. The Potency entry in assay [8], in assay [9], in assay [11], in assay [13], in assay [14] and in assay [15] was “inactive” throughout. In addition, in assay [17], the Potency entry was “inactive”. Moreover, the max response in assay [16] is 21.6% and -3.11%; in assay [19], -1.59% (inactive) and -0.102% (inactive).
For `ClCBr`, the Potency in [1] and in assay [2] was > 92 µM (inactive) throughout. Also, the activity change, negative = cytotoxicity in assay [3] is -7.64% (inactive). The Potency entry in assay [4], in [8], in [9], in [10], in assay [11] and in [12] was “inactive” throughout. Besides, the Potency entry in assay [13], in [14], in [15] and in [17] was “inactive” throughout. For the same molecule, the molecule was called inactive in [5], in [6], in assay [7], in assay [18] and in assay [20]. Also, the max response was -17.3% in assay [16] and -7.14% (inactive) in assay [19].
For the molecule `BrCCBr`, the Potency in assay [1] and in assay [2] was > 92 µM (inactive) in each case. In addition, in assay [3], the activity change, negative = cytotoxicity is -0.148% (inactive). Besides, the Potency result in [4], in assay [8], in [9], in assay [10], in assay [11] and in assay [12] was “inactive” each time. Further, the Potency result in assay [13], in assay [14], in [15] and in assay [17] was “inactive” throughout. Further, the result in [5], in [6], in assay [7], in assay [18] and in assay [20] was inactive. For the same molecule, the max response is -0.875% and -18.5% in assay [16]; -2.04% (inactive) and -4.02% (inactive) in assay [19].
Turning to `CC(Cl)Cl`, the Potency in assay [1] and in assay [2] was > 92 µM (inactive) throughout. The activity change, negative = cytotoxicity in [3] is -11.1% (inactive). Further, the Potency entry in assay [4], in [8], in [9], in [10], in [11] and in [12] was “inactive” each time. Further, the Potency entry in assay [13], in [14], in [15] and in assay [17] was “inactive” throughout. Besides, the result in assay [5], in [6], in [7], in [18] and in [20] was inactive. Moreover, the max response in [16] is -6.24%; in [19] it was 4.62% (inactive).
For the molecule `CC(C)(C)OO`, the Potency in assay [1] and in assay [2] was > 92 µM (inactive) in each case. Also, the activity change, negative = cytotoxicity in [3] is 1.33% (inactive) and -10.7% (inactive). For the same molecule, the Potency result in assay [4], in [8], in assay [9], in assay [10], in assay [11] and in [12] was “inactive” each time. Further, the Potency result in [13], in assay [14], in assay [15] and in assay [17] was “inactive” throughout. Also, the call in [5], in [6], in assay [7], in assay [18] and in [20] was inactive. For the same molecule, the max response in assay [16] was 4.87% and -13.2%; in assay [19], -2.75% (inactive) and -4.99% (inactive).
